# Compounds without any hit were thinned out: in the full panel of roughly 83,000, 20% have a hit.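 Percent growth is the endpoint: 0 to 100 indicates growth inhibition (40 means 60% inhibition), 0 means no net growth, and negative values indicate cell death.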 Activity calls are given as the source filed them. The calls were made as follows: active = growth percent below 10; inactive = the rest.
# System: SR leukemia
# Experiment: NCI-60 one-dose screen, 48 h (100 = growth as untreated, 0 = no growth, -100 = all killed)
# Settings: 10 µM unless noted
row,SMILES,growth
1,COc1ccc(C(=O)OC2C(OC3C(O)COC(O[C@H]4C[C@H]5[C@@H]6CC=C7C[C@@H](O)CC[C@]7(C)[C@H]6CC[C@]5(C)[C@H]4[C@H](C)C(=O)CCC(C)C)C3OC(=O)C(C)C)OCC(O)C2O)cc1 (stereo partly drawn),5.59% (active)
2,CCSCC1CC(O)(c2ccccc2)C(c2ccccc2)C(c2ccc(F)cc2)O1 (stereo not drawn),1.33% (active)
3,Nc1c(N)c2ccccc2c2ccccc12,94.1% (inactive)
4,Cc1csc(N/N=C/c2ccncc2)n1,96.6% (inactive)
5,COc1ccc(-c2cc(C(=O)Nc3ccc(C)cc3)nc3[nH]c(=O)sc23)cc1,76.8% (inactive)
6,COc1ccccc1-[n+]1cc(-c2ccc(-c3ccccc3)cc2)n2c1CCCCC2,8.54% (active)
7,COc1ccc(/C=N/NC(N)=S)c(OC)n1,88.3% (inactive)
8,Nc1c(Br)cc2c(c1Br)Cc1cc(Cl)ccc1-2,80% (inactive)
9,Nc1nc(NC2CC2)cc(-c2cccc(Cl)c2Cl)n1,14.3% (inactive)
10,COc1cc2c(c(OC)c1O)C(=O)C(OC)C(c1ccc(O)c(O)c1)O2 (stereo not drawn),10.8% (inactive)

# System: RPMI-8226 leukemia
# Experiment: as above
# Settings: 10 µM unless noted
row,SMILES,growth
1,COc1cc(C2CC(c3ccccc3)=NN2C=O)ccc1Oc1nc2c(c(=O)n(C)c(=O)n2C)n1C (stereo not drawn),61.1% (inactive)
2,COc1ccc2[nH]cc(C3(c4c[nH]c5ccc(OC)cc45)C(=O)Nc4ccc(F)cc43)c2c1,40.9% (inactive)
3,CC1=CC(=O)OC1C/C=C(\C)CCC1[C@@]2(C)CCC[C@@](C)(C(=O)O)C2CC[C@@]1(C)O (stereo partly drawn),24.3% (inactive)
4,CC1=C(/C=C/C(C)=C/C=C(C(=O)O)\C(C)=C\C(=O)O)C(C)(C)CCC1,92% (inactive)
5,CCN(CCC#N)c1ccccc1,98% (inactive)
6,CCCCOC(=O)c1cc(O)c(O)c(O)c1,59.2% (inactive)
7,COc1cccc(-c2nc3sccn3c2-c2ccnc(NCCN3CCCNS3(=O)=O)n2)c1,102% (inactive)
8,CC(=O)Oc1ccccc1C(=O)Nc1ncc([N+](=O)[O-])s1,7.09% (active)
9,Cc1ccc([C@H]2c3[nH]c4ccccc4c3C[C@H]3C(=O)N(CCCCCCC(=O)NO)CC(=O)N23)cc1,3.03% (active)
10,COc1ccc(-c2cc(-c3cn(-c4cccc(Cl)c4)nc3-c3ccc(OC)cc3)[nH]c(=S)n2)cc1,50.1% (inactive)
11,CCn1c(Cc2ccccc2Nc2c(Cl)cccc2Cl)nnc1SCC(=O)Nc1ccccc1C(F)(F)F,76.4% (inactive)
12,COc1cc(/C=C/c2cc(/C=C/c3ccc(O)c(OC)c3)n(C(=O)c3ccccc3Br)n2)ccc1O,14.3% (inactive)
13,CCOC(=O)C(Cc1ccccc1)n1c(O)c(/C=N/c2ncc(Cc3ccc(Cl)cc3Cl)s2)sc1=S (stereo not drawn),-7.55% (active)
14,Cc1nn(-c2cccc(Cl)c2)c(C)c1N=Nc1ccc(Br)cc1,95.4% (inactive)
15,O=C(N/N=C\c1cc(Br)ccc1O)c1ccncc1,36.9% (inactive)
16,CC(C)OC1OC(OC(C)C)C(OC(C)C)OC1OC(C)C (stereo not drawn),94.5% (inactive)
17,COc1ccc2c(c1)C1=NN(C(=O)CO)[C@H](c3ccc(OC(F)(F)F)cc3)[C@@H]1CC2,42.9% (inactive)
18,Cn1c(-c2ccccc2)cc(=O)n1-c1ccccc1,96.5% (inactive)
19,CC(C)(C)c1ccc(C(=O)Nc2sc3cc(O)ccc3c2C(N)=O)cc1,5.05% (active)

row,SMILES,growth
1,O=C1N(Cc2ccccc2Cl)c2ccccc2C12NN=C(c1ccccc1)S2 (stereo not drawn),66.3% (inactive)
2,CC(=O)c1ccc(N2C(=O)c3ccc(Oc4ccccc4)cc3C2=O)cc1,101% (inactive)
3,CC1CCCN(CCCCOc2ccc(-c3ccc(C#N)cc3)cc2)C1 (stereo not drawn),71.1% (inactive)
4,CNC(=O)c1c(NC(=O)c2cccc(C(F)(F)F)c2)sc2c1CCC(=O)C2,-33% (active)
5,OC(COCc1ccccc1)COCc1ccccc1,109% (inactive)
6,CN1CCCN(CCNc2nccc(-c3c(-c4cccc(O)c4)nc4sccn34)n2)S1(=O)=O,81.7% (inactive)
7,CC(=O)NC1C(O[C@H]2C[C@H]3[C@@H]4CC=C5C[C@@H](O)CC[C@]5(C)[C@H]4CC[C@]3(C)[C@H]2[C@H](C)C(=O)CCC(C)C)OCC(O)C1O (stereo partly drawn),-9.81% (active)
8,CN(C)c1nc(-c2cccs2)n2nc(-c3ccc(Cl)cc3)cc2n1,74.3% (inactive)
9,O=C1NN(C(=O)c2ccccc2)C(c2ccc(Cl)c(Cl)c2)=C/C1=C\c1ccccc1[N+](=O)[O-],2.27% [6.75 µM] (active)
10,COc1ccc(C(=O)OC2C(OC3C(O)COC(O[C@H]4C[C@H]5[C@@H]6CC=C7C[C@@H](O)CC[C@]7(C)[C@H]6CC[C@]5(C)[C@H]4[C@H](C)C(=O)CCC(C)C)C3OC(=O)C(C)C)OCC(O)C2O)cc1 (stereo partly drawn),-27.4% (active)
11,CCSCC1CC(O)(c2ccccc2)C(c2ccccc2)C(c2ccc(F)cc2)O1 (stereo not drawn),-16.1% (active)
12,Nc1c(N)c2ccccc2c2ccccc12,94.8% (inactive)
13,Cc1csc(N/N=C/c2ccncc2)n1,131% (inactive)
14,COc1ccc(-c2cc(C(=O)Nc3ccc(C)cc3)nc3[nH]c(=O)sc23)cc1,47.2% (inactive)
15,COc1ccccc1-[n+]1cc(-c2ccc(-c3ccccc3)cc2)n2c1CCCCC2,-14.7% (active)
16,COc1ccc(/C=N/NC(N)=S)c(OC)n1,94.8% (inactive)
17,Nc1c(Br)cc2c(c1Br)Cc1cc(Cl)ccc1-2,105% (inactive)
18,Nc1nc(NC2CC2)cc(-c2cccc(Cl)c2Cl)n1,74.2% (inactive)
19,COc1cc2c(c(OC)c1O)C(=O)C(OC)C(c1ccc(O)c(O)c1)O2 (stereo not drawn),-19.3% (active)

# Reference: PubChem BioAssay (NCI)
